The record followed here is ChEMBL document CHEMBL1157539, “Thousands of chemical starting points for antimalarial lead identification” (Nature, 2010).

Type in all cases: functional
Test [1] concerns Plasmodium falciparum. The test is described as follows: GSK_TCMDC: Inhibition of Plasmodium falciparum 3D7 in whole red blood cells, using parasite LDH activity as an index of growth. Test compounds present at 2uM.
In test [2] the test system is Plasmodium falciparum. In words: GSK_TCMDC: Inhibition of Plasmodium falciparum Dd2 in whole red blood cells, using parasite LDH activity as an index of growth. Test compounds present at 2uM.
In another test the test system is HepG2. The test is described as follows: GSK_TCMDC: Percent inhibition of human HepG2 cell line. Test compounds present at 10uM.

Each structure is given as a SMILES string. Where “and” joins values, the source holds several entries; their conditions need not be identical. Equal values may be shown once.

As for `CCOc1ccc2nccc([C@@H](O)[C@@H]3C[C@@H]4CCN3C[C@@H]4CC)c2c1` [ETHYLHYDROCUPREINE], the Inhibition is on record as 99% with Plasmodium falciparum [1], 51% in the test with Plasmodium falciparum [2] and 1% with HepG2.
Regarding `COc1ccc(CC(C)NCC(O)c2cccc(C(F)(F)F)c2)cc1` (configuration not stated), the results for the Inhibition in the test on Plasmodium falciparum [1], with Plasmodium falciparum [2] and with HepG2 were 98%, 94% and 0%, respectively.
For `COc1cccc(C(=O)C2CC2CN2CC=C(c3c(C)[nH]c4ccccc34)CC2)c1` (configuration not stated) the same measures were 92%, 87% and 13%.
The matching figures for `CC[C@H]1CN2CC[C@H]1C[C@H]2[C@H](O)c1cc(-c2cccc(F)c2)nc2ccc(OC)cc12.Cl`: 99%, 97% and 34%.
For `CCCC(=O)c1c(O)c2ccccc2oc1=O` the same measures were 93%, 1% and 11%.
As for `Cn1cc(CN2CCC(CCOC(c3ccccc3)c3ccccc3)CC2)cn1`, the Inhibition is listed as 99% with Plasmodium falciparum [1], 100% in the test with Plasmodium falciparum [2] and 27% in the test on HepG2.
For `O=C(/C=C/c1ccc(Cl)c(Cl)c1)NCC1CCC(N2CCC(c3c[nH]c4ccccc34)CC2)CC1` (configuration not stated) the same measures were 100%, 95% and 48%.
The matching figures for `CCc1ccc(CC(C)NCC(O)c2ccccc2)cc1.O` (configuration not stated): 89%, 77% and 0%.
For `CC(C)c1ccc(C=CC(=O)NC2CCC(CN3CCC(c4c[nH]c5ccccc45)CC3)CC2)cc1` (configuration not stated) the same measures were 100%, 85% and 50%.
As to `CC[C@H]1CN2CC[C@H]1C[C@H]2[C@H](O)c1cc(N2CCCC(CO)C2)nc2ccc(OC)cc12` (some centres not stated), the Inhibition in the test on Plasmodium falciparum [1] was found to be 100%; in the test with Plasmodium falciparum [2], 99%; in the test with HepG2, 11%.
With `O=C(/C=C/c1cc(F)cc(C(F)(F)F)c1)N1CCC(CN2CCC(c3c[nH]c4ccccc34)CC2)CC1`, the Inhibition in the test with Plasmodium falciparum [1] came out at 100%; with Plasmodium falciparum [2] it was 74%; with HepG2, 32%.
For `Cc1csc(NC2=NCCN2)n1.Cl` the same measures were 99%, 1% and 10%.
Take `O=C(C=C1c2ccccc2-c2ccccc21)NC1CCC(CN2CCC(c3c[nH]c4ccccc34)CC2)CC1` (configuration not stated): the Inhibition was 99% and 100% in the test on Plasmodium falciparum [1]; 64% and 67% in the test on Plasmodium falciparum [2]; 21% and 54% in the test with HepG2.
With `Cc1[nH]c2cc(F)ccc2c1C1=CCN(CCCCC2(C)C(=O)Nc3c(F)cccc32)CC1` (configuration not stated), the values for the Inhibition in the test on Plasmodium falciparum [1], in the test with Plasmodium falciparum [2] and in the test on HepG2 were 96%, 89% and 15%, respectively.
For `CC[C@H]1CN2CC[C@H]1C[C@H]2[C@H](O)c1cc(N2CCCC(C(=O)N(CC)CC)C2)nc2ccc(OC)cc12` (some centres not stated) the same measures were 100%, 99% and 0%.
The matching figures for `CC(C)CNCc1cccc(-c2cccc(CN(C(=O)Nc3ccccc3)C3CCN(Cc4ccccc4)CC3)c2)c1.O=C(O)C(F)(F)F`: 100%, 89% and 31%.
The matching figures for `Cc1cc(O)cc2c(C3CCN(CC4CCN(C(=O)/C=C/c5ccc(Cl)c(Cl)c5)CC4)CC3)c[nH]c12`: 100%, 100% and 33%.
Regarding `CN(c1ccc(NC(=O)CCOc2ccccc2)cc1)C1CCN(Cc2cccc(O)c2)CC1.O=C(O)C(F)(F)F`, the Inhibition is 89% in the test on Plasmodium falciparum [1], 0% with Plasmodium falciparum [2] and 18% with HepG2.
The matching figures for `CN1CC[C@H](N(Cc2ccccc2F)c2ccc(C#N)c(Cl)c2)C1`: 88%, 68% and 18%.
In the case of `COc1ccc(CCNCc2ccc3c(C)cc(N)nc3c2)cc1`, the Inhibition in the test on Plasmodium falciparum [1] came to 100%; in the test on Plasmodium falciparum [2] it was 69%; in the test with HepG2 it was 12%.
The matching figures for `CCCN(CC(=O)NCCc1ccccc1)c1ccc(C#N)c2ccccc12.O=C(O)C(F)(F)F`: 92%, 39% and 8%.
The matching figures for `CC(C)CNCc1cccc(-c2ccc(CN(C(=O)c3cccs3)C3CCN(Cc4ccccc4)CC3)cc2)c1.O=C(O)C(F)(F)F`: 85%, 40% and 22%.
For `COC(=O)c1ccc(CC(C)NCC(O)c2ccc(F)c(Cl)c2)cc1.Cl` (configuration not stated) the same measures were 98%, 78% and 0%.
As to `CCCCCNC(=N)N/N=C/c1c[nH]c2ccc(OC)cc12.Cl`, the Inhibition with Plasmodium falciparum [1] came to 86%; in the test with Plasmodium falciparum [2], 2%; in the test on HepG2, 16%.
For `O=C(Nc1ccc(Cl)c(Cl)c1)N1CCC(CN2CCC(c3c[nH]c4ccccc34)CC2)CC1` the same measures were 100%, 69% and 46%.
For the compound `Cc1cc(C(=O)NC2CCN(CC3(c4ccc(Cl)cc4)CCC3)CC2)on1`, the values for the Inhibition in the test on Plasmodium falciparum [1], in the test on Plasmodium falciparum [2] and with HepG2 were 98%, 95% and 5%, respectively.
The matching figures for `CCCCCCCN1C2CCC1CC(CCOc1ccnc3ccc(OC)cc13)C2` (configuration not stated): 98%, 88% and 23%.
For `CO[C@@H]1C[C@@H](C(=O)Nc2ccccc2)N(c2ccc(C#N)c3ccccc23)C1` the same measures were 98%, 100% and 7%.
The matching figures for `O=C(/C=C/c1ccc(F)c(C(F)(F)F)c1)N1CCC(CN2CCC(c3c[nH]c4ccccc34)CC2)CC1`: 98%, 1% and 23%.

The Inhibition is the relative decrease from the control value, in per cent.
